In the supplement of paper PMC11732987, “Enantioselective OTUD7B fragment discovery through chemoproteomics screening and high-throughput optimisation” (Communications Chemistry, 2025):

Experiments:
Assay in all cases: log2 ratio of Biotin-Ahx-Ub-VS probe labelling (fragment/DMSO); higher = less target engagement (more negative = stronger competition), active = hit call of the paper (q ≤ 0.05, log2 ratio ≤ -1)
Details in all cases: compound concentration: 200 uM; treatment time: 3 h
USP34 = USP34 (UniProt Q70CQ2)
USP34, sequence (Q70CQ2 whole entry, the tested form may be a part): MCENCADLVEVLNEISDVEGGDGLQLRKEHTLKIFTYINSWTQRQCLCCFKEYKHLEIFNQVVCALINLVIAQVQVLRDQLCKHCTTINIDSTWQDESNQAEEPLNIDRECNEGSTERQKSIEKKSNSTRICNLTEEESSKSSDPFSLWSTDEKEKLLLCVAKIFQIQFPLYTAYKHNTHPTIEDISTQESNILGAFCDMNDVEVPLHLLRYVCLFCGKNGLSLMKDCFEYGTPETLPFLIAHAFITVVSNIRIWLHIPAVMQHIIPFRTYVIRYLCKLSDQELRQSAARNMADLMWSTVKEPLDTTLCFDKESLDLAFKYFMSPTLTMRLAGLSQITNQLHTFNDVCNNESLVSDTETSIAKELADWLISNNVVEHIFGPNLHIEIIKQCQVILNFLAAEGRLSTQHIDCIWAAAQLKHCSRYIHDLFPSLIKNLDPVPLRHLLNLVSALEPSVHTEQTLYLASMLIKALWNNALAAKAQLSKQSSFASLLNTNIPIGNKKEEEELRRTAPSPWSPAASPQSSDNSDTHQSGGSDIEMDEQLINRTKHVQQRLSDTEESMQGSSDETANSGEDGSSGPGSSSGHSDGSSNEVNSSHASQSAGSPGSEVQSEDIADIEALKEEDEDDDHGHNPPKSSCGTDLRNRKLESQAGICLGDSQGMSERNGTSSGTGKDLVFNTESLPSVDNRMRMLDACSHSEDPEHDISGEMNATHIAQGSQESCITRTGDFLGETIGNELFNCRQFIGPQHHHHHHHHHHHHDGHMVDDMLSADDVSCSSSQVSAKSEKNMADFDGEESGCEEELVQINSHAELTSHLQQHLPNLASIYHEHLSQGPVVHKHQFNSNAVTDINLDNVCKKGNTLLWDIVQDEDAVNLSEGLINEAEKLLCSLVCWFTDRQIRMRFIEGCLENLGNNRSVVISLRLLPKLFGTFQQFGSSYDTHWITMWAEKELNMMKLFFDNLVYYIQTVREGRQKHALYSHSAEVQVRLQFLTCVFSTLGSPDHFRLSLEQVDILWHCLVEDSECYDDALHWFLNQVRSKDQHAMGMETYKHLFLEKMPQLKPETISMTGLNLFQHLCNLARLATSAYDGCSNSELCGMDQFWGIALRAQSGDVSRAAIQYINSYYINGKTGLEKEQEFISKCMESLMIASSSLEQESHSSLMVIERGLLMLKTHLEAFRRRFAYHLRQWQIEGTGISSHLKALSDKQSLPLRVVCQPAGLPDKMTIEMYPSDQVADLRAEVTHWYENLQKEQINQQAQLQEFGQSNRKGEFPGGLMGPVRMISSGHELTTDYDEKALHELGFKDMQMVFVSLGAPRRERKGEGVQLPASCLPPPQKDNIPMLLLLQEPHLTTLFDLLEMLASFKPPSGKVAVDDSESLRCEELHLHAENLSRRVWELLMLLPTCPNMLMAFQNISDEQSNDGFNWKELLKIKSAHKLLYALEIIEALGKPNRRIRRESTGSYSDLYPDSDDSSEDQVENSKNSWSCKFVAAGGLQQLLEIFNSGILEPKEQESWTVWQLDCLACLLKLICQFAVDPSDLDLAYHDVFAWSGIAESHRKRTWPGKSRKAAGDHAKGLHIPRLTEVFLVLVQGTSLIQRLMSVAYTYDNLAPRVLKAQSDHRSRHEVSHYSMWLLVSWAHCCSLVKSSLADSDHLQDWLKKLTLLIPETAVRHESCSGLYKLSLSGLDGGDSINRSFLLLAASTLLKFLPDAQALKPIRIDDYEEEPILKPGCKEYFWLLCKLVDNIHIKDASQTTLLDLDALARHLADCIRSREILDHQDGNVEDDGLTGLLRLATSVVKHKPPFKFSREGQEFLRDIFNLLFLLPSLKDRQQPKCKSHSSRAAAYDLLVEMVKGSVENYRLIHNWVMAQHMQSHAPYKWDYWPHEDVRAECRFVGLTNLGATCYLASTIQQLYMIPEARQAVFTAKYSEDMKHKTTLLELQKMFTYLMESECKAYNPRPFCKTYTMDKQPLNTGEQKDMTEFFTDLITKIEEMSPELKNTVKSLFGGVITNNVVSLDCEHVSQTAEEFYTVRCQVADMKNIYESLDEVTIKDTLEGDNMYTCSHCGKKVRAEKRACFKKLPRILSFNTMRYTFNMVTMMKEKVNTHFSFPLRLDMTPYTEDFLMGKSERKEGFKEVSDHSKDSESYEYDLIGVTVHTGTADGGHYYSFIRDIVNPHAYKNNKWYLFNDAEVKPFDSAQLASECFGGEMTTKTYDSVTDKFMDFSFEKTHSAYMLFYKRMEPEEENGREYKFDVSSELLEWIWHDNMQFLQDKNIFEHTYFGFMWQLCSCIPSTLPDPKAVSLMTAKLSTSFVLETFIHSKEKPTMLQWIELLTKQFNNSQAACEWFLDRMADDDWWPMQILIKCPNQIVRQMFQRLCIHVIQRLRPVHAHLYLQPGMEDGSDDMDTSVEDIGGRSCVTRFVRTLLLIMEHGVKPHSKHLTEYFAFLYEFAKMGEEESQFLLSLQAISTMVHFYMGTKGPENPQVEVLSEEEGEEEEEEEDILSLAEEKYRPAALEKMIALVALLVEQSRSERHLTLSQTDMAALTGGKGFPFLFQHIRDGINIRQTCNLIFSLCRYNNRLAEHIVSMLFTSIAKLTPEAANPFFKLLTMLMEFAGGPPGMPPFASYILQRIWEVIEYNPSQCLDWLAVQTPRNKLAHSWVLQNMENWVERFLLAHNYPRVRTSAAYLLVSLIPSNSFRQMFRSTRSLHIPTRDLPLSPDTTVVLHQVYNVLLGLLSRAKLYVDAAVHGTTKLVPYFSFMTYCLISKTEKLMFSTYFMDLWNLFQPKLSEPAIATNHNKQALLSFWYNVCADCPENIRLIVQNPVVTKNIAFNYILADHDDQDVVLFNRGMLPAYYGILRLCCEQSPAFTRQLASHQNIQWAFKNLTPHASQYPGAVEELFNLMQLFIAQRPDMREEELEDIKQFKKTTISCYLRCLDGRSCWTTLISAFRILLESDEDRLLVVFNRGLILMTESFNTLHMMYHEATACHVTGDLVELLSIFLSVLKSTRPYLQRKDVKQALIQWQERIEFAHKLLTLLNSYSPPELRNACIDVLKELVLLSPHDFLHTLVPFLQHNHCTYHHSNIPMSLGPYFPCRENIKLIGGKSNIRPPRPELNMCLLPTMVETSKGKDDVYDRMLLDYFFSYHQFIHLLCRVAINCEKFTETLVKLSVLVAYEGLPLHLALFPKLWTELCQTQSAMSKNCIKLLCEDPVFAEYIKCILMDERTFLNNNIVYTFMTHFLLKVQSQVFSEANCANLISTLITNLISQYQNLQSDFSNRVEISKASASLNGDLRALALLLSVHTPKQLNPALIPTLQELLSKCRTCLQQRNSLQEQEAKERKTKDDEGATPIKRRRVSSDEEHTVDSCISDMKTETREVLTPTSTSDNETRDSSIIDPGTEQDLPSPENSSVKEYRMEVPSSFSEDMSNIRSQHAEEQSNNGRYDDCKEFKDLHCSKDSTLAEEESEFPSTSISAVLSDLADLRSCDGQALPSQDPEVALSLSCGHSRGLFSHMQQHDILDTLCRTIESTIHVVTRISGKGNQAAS
Outline: (§1)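 HEK293T lysate, 495 µg per sample in Tris/CHAPS/IGEPAL buffer with protease inhibitors, was treated in triplicate with fragment at 200 µM or vehicle for 3 h and then with Biotin-Ahx-Ub-VS at 0.5 µM final for 1 h. Labelled DUBs were NeutrAvidin-enriched, digested with LysC and trypsin, and run by diaPASEF LC-MS/MS. Spectronaut label-free quantities were global-median-normalised, and values are average log2 fragment/vehicle ratios by unpaired t-test on proteins with ≥2 unique peptides.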

USP36 = molecular target: T1, USP36 (UniProt Q9P275)
T1 sequence (whole entry): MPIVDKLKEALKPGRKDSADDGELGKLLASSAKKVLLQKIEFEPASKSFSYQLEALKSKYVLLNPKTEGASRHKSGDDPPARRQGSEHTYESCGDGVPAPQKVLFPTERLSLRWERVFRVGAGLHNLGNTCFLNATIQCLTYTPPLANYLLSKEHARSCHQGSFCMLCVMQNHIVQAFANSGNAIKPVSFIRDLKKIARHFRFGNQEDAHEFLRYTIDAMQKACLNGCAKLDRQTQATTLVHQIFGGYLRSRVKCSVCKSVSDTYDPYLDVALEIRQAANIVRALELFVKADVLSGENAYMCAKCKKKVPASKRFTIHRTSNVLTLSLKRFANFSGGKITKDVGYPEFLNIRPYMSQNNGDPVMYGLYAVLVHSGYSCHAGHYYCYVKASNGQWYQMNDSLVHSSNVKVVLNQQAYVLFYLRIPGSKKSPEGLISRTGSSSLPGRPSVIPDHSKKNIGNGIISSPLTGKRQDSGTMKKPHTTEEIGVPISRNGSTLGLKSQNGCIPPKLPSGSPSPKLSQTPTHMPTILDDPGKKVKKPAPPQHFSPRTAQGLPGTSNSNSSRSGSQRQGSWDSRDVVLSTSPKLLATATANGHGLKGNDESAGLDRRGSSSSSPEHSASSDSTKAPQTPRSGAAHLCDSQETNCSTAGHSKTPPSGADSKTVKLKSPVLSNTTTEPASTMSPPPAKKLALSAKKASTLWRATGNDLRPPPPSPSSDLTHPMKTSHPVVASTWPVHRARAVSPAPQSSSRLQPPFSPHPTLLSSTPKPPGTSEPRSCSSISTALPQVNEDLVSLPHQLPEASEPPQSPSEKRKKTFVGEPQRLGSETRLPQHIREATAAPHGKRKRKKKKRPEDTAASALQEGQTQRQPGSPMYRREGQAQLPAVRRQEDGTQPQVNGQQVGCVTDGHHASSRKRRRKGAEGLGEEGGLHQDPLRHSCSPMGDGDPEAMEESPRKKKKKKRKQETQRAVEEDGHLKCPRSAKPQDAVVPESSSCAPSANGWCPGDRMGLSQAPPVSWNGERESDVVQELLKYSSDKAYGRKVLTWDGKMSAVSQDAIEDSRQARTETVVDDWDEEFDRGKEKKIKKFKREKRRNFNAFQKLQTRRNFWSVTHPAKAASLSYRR
Outline: as §1

USP38 = molecular target: T2, USP38 (UniProt Q8NB14)
T2 sequence (whole entry): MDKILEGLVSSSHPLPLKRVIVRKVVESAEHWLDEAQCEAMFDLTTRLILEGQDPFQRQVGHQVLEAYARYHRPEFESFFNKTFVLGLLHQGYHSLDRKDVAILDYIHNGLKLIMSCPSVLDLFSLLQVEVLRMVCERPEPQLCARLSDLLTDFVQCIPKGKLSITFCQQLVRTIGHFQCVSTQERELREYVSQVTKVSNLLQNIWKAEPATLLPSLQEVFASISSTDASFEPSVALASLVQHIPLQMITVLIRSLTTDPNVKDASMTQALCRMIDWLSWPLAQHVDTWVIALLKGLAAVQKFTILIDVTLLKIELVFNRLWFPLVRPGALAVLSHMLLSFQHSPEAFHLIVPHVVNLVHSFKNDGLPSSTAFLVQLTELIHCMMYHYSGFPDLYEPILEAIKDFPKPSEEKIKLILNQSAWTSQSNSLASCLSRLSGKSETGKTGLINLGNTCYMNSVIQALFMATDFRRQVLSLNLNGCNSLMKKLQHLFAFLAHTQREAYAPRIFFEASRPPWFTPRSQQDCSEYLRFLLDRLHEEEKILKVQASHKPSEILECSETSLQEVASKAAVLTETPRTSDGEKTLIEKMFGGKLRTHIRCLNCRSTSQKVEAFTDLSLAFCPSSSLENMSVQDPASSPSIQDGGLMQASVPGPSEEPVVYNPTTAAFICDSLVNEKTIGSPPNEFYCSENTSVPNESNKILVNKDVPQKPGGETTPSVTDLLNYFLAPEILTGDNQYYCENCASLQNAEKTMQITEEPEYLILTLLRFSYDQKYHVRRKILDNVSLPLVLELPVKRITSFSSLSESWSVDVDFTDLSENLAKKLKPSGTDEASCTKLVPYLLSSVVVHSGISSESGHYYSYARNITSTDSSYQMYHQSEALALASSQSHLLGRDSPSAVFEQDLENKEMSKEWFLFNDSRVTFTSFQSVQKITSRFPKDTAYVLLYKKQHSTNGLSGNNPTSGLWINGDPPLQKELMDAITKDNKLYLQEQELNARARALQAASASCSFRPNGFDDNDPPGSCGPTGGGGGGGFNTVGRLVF
Outline: as §1

USP39 = molecular target: T3, USP39 (UniProt Q53GS9)
T3 sequence (whole entry): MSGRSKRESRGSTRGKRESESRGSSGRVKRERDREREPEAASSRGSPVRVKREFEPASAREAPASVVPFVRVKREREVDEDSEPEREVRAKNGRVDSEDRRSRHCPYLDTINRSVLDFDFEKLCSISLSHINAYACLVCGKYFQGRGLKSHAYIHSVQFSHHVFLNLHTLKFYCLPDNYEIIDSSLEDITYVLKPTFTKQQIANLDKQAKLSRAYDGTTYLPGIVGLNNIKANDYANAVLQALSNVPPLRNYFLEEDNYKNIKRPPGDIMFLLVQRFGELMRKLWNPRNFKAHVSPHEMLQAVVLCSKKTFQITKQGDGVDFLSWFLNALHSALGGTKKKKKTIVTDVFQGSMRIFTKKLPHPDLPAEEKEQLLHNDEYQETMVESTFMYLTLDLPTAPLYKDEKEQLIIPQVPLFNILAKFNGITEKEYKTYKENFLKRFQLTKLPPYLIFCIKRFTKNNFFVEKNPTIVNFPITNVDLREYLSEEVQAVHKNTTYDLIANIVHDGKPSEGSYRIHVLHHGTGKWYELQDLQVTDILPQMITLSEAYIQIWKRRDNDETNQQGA
Outline: as §1

USP4 = molecular target: T4, USP4 (UniProt Q13107)
T4 sequence (whole entry): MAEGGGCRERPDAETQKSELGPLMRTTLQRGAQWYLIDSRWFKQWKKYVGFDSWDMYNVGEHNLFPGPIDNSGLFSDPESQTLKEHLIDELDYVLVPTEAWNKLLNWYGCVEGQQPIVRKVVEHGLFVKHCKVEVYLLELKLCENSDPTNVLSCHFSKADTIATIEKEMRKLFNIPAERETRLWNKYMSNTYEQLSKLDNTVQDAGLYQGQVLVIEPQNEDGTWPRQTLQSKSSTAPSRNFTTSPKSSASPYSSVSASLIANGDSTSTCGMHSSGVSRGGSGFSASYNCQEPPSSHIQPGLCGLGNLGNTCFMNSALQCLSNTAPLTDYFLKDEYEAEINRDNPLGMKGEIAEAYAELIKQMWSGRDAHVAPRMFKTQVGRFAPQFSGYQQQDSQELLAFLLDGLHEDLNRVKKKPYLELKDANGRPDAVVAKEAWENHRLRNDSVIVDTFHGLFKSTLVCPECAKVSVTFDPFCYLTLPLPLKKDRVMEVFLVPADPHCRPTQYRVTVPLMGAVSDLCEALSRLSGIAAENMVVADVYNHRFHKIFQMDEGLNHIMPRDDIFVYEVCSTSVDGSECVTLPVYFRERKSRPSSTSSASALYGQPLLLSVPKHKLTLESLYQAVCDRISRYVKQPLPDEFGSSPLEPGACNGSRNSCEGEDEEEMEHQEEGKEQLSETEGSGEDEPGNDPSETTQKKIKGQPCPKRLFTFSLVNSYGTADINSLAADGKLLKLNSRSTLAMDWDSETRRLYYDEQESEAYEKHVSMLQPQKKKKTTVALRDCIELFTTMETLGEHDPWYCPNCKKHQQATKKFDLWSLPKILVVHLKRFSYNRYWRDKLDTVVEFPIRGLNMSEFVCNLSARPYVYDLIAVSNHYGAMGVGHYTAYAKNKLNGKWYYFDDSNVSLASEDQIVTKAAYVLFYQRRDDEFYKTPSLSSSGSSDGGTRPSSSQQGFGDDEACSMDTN
Outline: as §1

Measured: log2 ratio of Biotin-Ahx-Ub-VS probe labelling

O=C(CCl)N1CCC(O)(Cc2ccc(F)cc2)C1 (stereo not given)
inactive: USP34 -0.0775 | USP36 0.229 | USP38 0.29 | USP39 0.427 | USP4 -0.138
